Targets with a hit are over-represented here; the source holds about 7,900 in all. About 0.6% of all pairs of compound and target were hits. Values without a mark were called inactive.
What follows are targets tested with CCCCN(Cc1ccc(C(=O)NO)cc1)C(=O)Nc1ccccc1 [Nexturastat A] (assay: log2 fold change, soluble protein after heating vs DMSO (PISA); higher = thermal stabilisation; K562 cells, 10 uM, 30 min; active = over 0.2 and 3.5 SD of the protein, either way, in both replicates (recomputed)).
Procedure, shortened: (§1)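 K562 cells (2×10^6 cells/mL) were treated with 10 μM compound for 30 min, and aliquots were heated for 3 min over 48°C-58°C. Pooled aliquots were extracted in PBS with 0.5% NP-40 at 4°C, and the supernatant after 21,000xg for 90 min was measured by TMTpro 16plex LC-MS/MS with channel sums equalised. Reported thermal stability, relative to control samples and from duplicates, is a log2 fold change.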

UniProt Q16881, sequence (Q16881 whole entry, looked up): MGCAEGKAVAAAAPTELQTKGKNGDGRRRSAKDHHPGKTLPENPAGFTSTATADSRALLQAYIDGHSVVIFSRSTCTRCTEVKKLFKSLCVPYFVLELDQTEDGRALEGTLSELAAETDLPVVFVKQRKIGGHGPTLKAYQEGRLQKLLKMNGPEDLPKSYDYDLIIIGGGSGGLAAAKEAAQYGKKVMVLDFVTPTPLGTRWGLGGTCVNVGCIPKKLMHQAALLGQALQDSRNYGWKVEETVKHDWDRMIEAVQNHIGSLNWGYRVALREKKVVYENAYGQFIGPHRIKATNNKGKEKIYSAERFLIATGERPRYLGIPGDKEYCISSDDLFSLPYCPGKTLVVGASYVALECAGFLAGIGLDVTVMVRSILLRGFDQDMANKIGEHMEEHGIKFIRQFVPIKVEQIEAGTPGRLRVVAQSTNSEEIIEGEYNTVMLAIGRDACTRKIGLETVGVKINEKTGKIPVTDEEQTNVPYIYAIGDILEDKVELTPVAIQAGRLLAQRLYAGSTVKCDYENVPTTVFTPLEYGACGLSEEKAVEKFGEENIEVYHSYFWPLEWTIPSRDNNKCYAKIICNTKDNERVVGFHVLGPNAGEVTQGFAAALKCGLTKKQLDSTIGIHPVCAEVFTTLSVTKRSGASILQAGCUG
UniProt Q92890, sequence (Q92890 whole entry, looked up): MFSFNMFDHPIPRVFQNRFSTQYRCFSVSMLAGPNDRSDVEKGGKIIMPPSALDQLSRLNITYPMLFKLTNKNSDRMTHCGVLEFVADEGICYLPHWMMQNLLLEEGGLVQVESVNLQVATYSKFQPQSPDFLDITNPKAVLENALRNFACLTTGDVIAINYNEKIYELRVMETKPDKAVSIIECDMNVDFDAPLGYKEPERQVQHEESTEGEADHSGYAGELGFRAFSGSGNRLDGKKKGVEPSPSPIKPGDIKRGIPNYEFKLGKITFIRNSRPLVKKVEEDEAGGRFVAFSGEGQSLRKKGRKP
UniProt Q9H267, sequence (Q9H267 whole entry, looked up): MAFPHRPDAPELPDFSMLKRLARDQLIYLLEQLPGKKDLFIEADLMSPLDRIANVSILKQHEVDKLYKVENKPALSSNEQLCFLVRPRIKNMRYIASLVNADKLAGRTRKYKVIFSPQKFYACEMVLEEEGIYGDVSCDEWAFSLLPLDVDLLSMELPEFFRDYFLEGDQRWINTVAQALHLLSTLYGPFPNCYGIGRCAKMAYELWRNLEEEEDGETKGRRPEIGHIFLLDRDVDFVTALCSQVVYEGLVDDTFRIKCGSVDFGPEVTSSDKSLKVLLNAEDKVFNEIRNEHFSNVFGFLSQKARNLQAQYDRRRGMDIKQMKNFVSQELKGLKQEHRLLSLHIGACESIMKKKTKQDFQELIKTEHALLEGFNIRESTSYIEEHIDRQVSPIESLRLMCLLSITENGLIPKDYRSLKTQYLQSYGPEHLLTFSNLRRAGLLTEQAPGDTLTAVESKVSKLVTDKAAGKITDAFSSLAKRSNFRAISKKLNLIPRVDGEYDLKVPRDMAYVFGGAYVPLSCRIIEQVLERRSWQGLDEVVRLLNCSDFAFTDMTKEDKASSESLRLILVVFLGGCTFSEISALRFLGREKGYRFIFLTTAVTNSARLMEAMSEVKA
UniProt Q5BJH2, sequence (Q5BJH2 whole entry, looked up): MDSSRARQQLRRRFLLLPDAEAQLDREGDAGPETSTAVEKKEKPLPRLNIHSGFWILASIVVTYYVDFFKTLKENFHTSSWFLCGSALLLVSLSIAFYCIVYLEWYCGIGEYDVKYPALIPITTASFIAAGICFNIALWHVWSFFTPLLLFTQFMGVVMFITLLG
UniProt Q8NCE0, sequence (Q8NCE0 whole entry, looked up): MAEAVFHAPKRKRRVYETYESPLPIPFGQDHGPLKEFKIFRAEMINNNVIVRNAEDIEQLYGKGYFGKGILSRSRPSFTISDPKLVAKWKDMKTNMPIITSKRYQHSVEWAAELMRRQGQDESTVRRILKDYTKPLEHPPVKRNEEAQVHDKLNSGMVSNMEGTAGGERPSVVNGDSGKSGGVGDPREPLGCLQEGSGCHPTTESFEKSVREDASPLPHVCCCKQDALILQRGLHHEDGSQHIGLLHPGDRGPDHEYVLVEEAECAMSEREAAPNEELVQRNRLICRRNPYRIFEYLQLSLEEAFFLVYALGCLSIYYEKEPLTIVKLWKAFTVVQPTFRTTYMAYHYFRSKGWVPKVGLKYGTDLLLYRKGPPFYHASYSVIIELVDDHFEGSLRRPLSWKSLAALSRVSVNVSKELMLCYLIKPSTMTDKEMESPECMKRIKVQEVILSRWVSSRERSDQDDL
UniProt P28908, sequence (P28908 whole entry, looked up): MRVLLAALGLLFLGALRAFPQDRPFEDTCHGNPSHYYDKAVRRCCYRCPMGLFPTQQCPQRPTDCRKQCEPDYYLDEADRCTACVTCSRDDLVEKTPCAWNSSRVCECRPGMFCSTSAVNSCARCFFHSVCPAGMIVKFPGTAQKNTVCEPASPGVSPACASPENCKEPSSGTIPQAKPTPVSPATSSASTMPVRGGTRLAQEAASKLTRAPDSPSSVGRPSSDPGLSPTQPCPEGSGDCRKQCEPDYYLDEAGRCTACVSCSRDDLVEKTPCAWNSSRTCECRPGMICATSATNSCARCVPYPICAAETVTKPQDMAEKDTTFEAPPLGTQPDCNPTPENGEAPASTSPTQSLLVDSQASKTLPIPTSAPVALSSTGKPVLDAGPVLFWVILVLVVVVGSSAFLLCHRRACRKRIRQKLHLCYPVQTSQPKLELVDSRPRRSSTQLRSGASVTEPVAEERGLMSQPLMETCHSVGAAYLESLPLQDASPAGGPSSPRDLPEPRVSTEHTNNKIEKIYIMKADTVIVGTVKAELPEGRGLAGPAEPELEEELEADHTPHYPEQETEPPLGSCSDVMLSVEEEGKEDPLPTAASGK
UniProt Q14139, sequence (Q14139 whole entry, looked up): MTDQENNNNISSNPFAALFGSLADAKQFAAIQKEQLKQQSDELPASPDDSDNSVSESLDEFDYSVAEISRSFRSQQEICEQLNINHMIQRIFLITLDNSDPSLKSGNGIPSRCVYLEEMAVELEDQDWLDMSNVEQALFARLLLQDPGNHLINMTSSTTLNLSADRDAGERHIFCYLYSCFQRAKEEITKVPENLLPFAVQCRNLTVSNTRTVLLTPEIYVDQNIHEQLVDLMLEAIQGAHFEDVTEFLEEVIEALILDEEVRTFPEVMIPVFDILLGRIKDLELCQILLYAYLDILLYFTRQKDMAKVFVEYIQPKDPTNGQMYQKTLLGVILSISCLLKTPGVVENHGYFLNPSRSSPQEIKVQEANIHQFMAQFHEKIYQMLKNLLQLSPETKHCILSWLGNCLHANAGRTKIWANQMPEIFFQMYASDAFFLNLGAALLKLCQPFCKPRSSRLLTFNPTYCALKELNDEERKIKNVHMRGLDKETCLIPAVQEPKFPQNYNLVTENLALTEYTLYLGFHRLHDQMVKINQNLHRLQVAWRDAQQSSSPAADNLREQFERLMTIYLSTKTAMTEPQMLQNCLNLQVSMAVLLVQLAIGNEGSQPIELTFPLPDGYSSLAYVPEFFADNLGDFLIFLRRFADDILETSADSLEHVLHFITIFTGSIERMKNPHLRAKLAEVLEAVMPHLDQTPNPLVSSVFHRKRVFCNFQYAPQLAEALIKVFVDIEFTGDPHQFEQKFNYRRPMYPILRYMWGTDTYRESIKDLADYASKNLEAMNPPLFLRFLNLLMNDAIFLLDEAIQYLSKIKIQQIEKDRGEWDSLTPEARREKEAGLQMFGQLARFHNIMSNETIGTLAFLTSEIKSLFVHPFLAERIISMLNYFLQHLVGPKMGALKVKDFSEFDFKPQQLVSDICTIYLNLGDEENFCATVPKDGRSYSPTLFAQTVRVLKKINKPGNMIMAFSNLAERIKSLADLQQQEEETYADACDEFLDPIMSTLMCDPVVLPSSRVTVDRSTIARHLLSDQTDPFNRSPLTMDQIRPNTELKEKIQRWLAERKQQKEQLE
UniProt Q9NQZ2, sequence (Q9NQZ2 whole entry, looked up): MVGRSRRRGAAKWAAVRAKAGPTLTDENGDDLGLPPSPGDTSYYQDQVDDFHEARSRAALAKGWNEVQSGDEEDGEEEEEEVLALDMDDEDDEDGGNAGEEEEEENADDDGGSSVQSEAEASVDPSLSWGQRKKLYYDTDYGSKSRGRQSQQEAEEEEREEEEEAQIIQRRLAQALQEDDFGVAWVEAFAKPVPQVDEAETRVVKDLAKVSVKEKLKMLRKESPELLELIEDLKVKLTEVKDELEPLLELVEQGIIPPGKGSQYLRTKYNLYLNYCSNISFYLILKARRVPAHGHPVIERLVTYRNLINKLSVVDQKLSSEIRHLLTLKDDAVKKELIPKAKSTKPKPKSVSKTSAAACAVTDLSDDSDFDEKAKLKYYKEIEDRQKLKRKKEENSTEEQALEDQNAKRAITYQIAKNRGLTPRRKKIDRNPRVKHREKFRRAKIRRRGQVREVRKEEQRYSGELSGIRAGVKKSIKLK
UniProt Q9NUM4, sequence (Q9NUM4 whole entry, looked up): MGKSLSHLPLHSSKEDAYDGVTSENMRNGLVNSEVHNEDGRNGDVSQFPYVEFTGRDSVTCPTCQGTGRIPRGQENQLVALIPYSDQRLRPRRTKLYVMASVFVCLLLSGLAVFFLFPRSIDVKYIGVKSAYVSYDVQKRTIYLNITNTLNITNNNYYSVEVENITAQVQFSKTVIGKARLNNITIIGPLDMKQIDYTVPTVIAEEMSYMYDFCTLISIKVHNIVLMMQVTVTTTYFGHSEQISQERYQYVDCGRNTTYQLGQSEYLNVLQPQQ
UniProt Q9UBK9, sequence (Q9UBK9 whole entry, looked up): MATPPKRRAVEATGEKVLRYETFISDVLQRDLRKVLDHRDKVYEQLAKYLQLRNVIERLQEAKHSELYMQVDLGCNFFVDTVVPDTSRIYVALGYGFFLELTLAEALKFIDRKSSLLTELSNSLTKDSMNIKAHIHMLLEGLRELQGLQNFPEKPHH
UniProt Q99757, sequence (Q99757 whole entry, looked up): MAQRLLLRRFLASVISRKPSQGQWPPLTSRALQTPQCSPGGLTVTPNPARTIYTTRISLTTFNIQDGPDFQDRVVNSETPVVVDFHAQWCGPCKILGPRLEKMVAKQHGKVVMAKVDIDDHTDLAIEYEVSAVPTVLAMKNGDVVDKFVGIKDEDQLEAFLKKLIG

Row | Target | log2 fold change
1 | UXT isoform 2 (UniProt Q9UBK9) | 0.904 (active)
2 | TMEM128 (UniProt Q5BJH2) | 0.021
3 | VWA3B isoform 6 (UniProt Q502W6) | -0.292
4 | TMEM164 (UniProt Q5U3C3) | -0.142
5 | TXN2 (UniProt Q99757) | 0.093
6 | WDR37 isoform 2 (UniProt Q9Y2I8) | 0.039
7 | UBA52 (UniProt P62987) | 0.281
8 | USP15 (UniProt Q9Y4E8) | -0.001
9 | UTP3 (UniProt Q9NQZ2) | 0.308
10 | TTC33 (UniProt Q6PID6) | 0.026
11 | WDR75 (UniProt Q8IWA0) | 0.395
12 | UFD1 isoform 1 (UniProt Q92890) | 0.015
13 | TMEM189-UBE2V1 (UniProt I3L0A0) | -0.042
14 | TSEN2 (UniProt Q8NCE0) | -0.013
15 | UCHL5 isoform 3 (UniProt Q9Y5K5) | 0.07
16 | TMEM184C (UniProt Q9NVA4) | -0.02
17 | TMEM106B (UniProt Q9NUM4) | -0.11
18 | UBE4A isoform 2 (UniProt Q14139) | 0.061
19 | UCHL5 (UniProt Q9Y5K5) | 0.048
20 | VPS33B (UniProt Q9H267) | 0.032
21 | VPS33A (UniProt Q96AX1) | -0.024
22 | VPS18 (UniProt Q9P253) | 0.04
23 | TNFRSF8 (UniProt P28908) | 0.008
24 | TXNRD1 (UniProt Q16881) | -0.051
25 | WDCP (UniProt Q9H6R7) | 0.061
26 | TSC2 (UniProt P49815) | 0.173
27 | TNPO3 (UniProt Q9Y5L0) | -0.036
28 | UBE3B (UniProt Q7Z3V4) | 0.014
29 | TMEM179B (UniProt Q7Z7N9) | 0.378

These targets were tested with CCCS(=O)(=O)Nc1ccc(F)c(C(=O)c2c[nH]c3ncc(-c4ccc(Cl)cc4)cc23)c1F [vemurafenib] in the same assay as above.
Procedure, shortened: as §1

Row | Target | log2 fold change
30 | UXT isoform 2 (UniProt Q9UBK9) | -0.023
31 | TMEM128 (UniProt Q5BJH2) | -0.279
32 | VWA3B isoform 6 (UniProt Q502W6) | -0.1
33 | TMEM164 (UniProt Q5U3C3) | -0.083
34 | TXN2 (UniProt Q99757) | 0.006
35 | WDR37 isoform 2 (UniProt Q9Y2I8) | 0.01
36 | UBA52 (UniProt P62987) | -0.212
37 | U2AF1L5 (UniProt P0DN76) | 0.019
38 | TRIM44 (UniProt Q96DX7) | -0.005
39 | USP15 (UniProt Q9Y4E8) | 0.04
40 | UTP3 (UniProt Q9NQZ2) | 0.004
41 | TTC33 (UniProt Q6PID6) | -0.07
42 | WDR75 (UniProt Q8IWA0) | -0.126
43 | UFD1 isoform 1 (UniProt Q92890) | 0
44 | TXNL4B (UniProt Q9NX01) | 0.453 (active)
45 | TMEM189-UBE2V1 (UniProt I3L0A0) | -0.005
46 | WARS1 (UniProt G3V277) | -0.587 (active)

Row | Target | log2 fold change
47 | UNC119B (UniProt A6NIH7) | 0.023
48 | TSEN2 (UniProt Q8NCE0) | 0.058
49 | UCHL5 isoform 3 (UniProt Q9Y5K5) | -0.02
50 | TMEM184C (UniProt Q9NVA4) | 0.024
51 | TMEM106B (UniProt Q9NUM4) | -0.163
52 | UBIAD1 (UniProt Q9Y5Z9) | 0.07
53 | UBE4A isoform 2 (UniProt Q14139) | 0.048
54 | UCHL5 (UniProt Q9Y5K5) | 0.075
55 | VPS33B (UniProt Q9H267) | 0.087
56 | VPS33A (UniProt Q96AX1) | 0.003
57 | VPS18 (UniProt Q9P253) | 0.017
58 | VKORC1 (UniProt Q9BQB6) | -0.023
59 | TNFRSF8 (UniProt P28908) | -0.028
60 | TXNRD1 (UniProt Q16881) | 0.024
61 | WDCP (UniProt Q9H6R7) | -0.087
62 | TNPO3 (UniProt Q9Y5L0) | 0.069

What follows are targets tested with CCCS(=O)(=O)Nc1ccc(F)c(C(=O)c2c[nH]c3ncc(Cl)cc23)c1F in the same assay as above.
Procedure, shortened: as §1

Row | Target | log2 fold change
63 | UXT isoform 2 (UniProt Q9UBK9) | -0.013
64 | TMEM128 (UniProt Q5BJH2) | 0.052
65 | VWA3B isoform 6 (UniProt Q502W6) | 0.008
66 | TMEM164 (UniProt Q5U3C3) | 0.078
67 | TXN2 (UniProt Q99757) | -0.048
68 | WDR37 isoform 2 (UniProt Q9Y2I8) | 0.012
69 | UBA52 (UniProt P62987) | -0.165
70 | TRIM44 (UniProt Q96DX7) | 0.042
71 | USP15 (UniProt Q9Y4E8) | 0.053
72 | UTP3 (UniProt Q9NQZ2) | 0.022
73 | TTC33 (UniProt Q6PID6) | -0.002
74 | WDR75 (UniProt Q8IWA0) | -0.069
75 | UFD1 isoform 1 (UniProt Q92890) | 0.018
76 | TXNL4B (UniProt Q9NX01) | 0.024
77 | TMEM189-UBE2V1 (UniProt I3L0A0) | -0.056
78 | UNC119B (UniProt A6NIH7) | -0.047
79 | TSEN2 (UniProt Q8NCE0) | 0.063

Row | Target | log2 fold change
80 | UCHL5 isoform 3 (UniProt Q9Y5K5) | 0.243
81 | TMEM106B (UniProt Q9NUM4) | -0.081
82 | UBIAD1 (UniProt Q9Y5Z9) | 0.093
83 | UBE4A isoform 2 (UniProt Q14139) | 0.097
84 | UCHL5 (UniProt Q9Y5K5) | 0.08
85 | VPS33B (UniProt Q9H267) | 0.069
86 | VPS33A (UniProt Q96AX1) | 0.036
87 | VPS18 (UniProt Q9P253) | 0.017
88 | VKORC1 (UniProt Q9BQB6) | 0.117
89 | TNFRSF8 (UniProt P28908) | -0.015
90 | TXNRD1 (UniProt Q16881) | 0.007
91 | WDCP (UniProt Q9H6R7) | 0.025
92 | TSC2 (UniProt P49815) | 0.098
93 | TNPO3 (UniProt Q9Y5L0) | 0.08
94 | UBE3B (UniProt Q7Z3V4) | -0.099
95 | TMEM179B (UniProt Q7Z7N9) | 0.053
